Experimental data published in ChEMBL document CHEMBL1201862, “PubChem BioAssay data set” (2004).
The campaign covered roughly 57,000 […]. About 4,900 (8.6%) were called active. Cut-off read from the data, not from the text of the source: active = GI50 up to about 1.1 µM and inactive = higher. The entries come from a sample that favours actives as a whole. Potency and affinity values are given separately.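 Dose response: 5 concentrations. Exposure: 48 h. Format: 96-well plates. Endpoint: linear interpolation; highest concentration if not reached. At the GI50, growth is halved.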

Test system: MOLT-4
Test: NCI tumour cell line growth inhibition, 48 h

Substance | GI50 [nM]
[Bis(aminomethyl)ethylmethylsilane]tetrachloroplatinum(IV), CHEMBL2146192 | 531
[Bis(aminomethyl)dimethylsilane]tetrachloroplatinum(IV), CHEMBL2146190 | 1680
[Bis(aminomethyl)tetramethylenesilane]tetrachloropaltinum(IV), CHEMBL2146189 | 824
cis-Bis[[(trimethylsilyl)methyl]amino]tetrachloroplatinum(IV), CHEMBL2146191 | 2000
CISPLATIN, CHEMBL11359 | 1430
[Bis(aminomethyl)tetramethylenesilane]dichloropaltinum(II), CHEMBL2146205 | 2090
[Bis(aminomethyl)diethylsilane]tetrachloroplatinum(IV), CHEMBL2146203 | 561
[Bis(aminomethyl)dimethylsilane]dichloroplatinum (II), CHEMBL2146201 | 5000
mu-(1,7-nanodiamine-N,N')bis-(cis-aminedichloroplatimum (II)), CHEMBL2146215 | 592
[Bis(aminomethyl)pentamethylenesilane]dichloropaltinum(II), CHEMBL2146202 | 325
[Bis(aminomethyl)pentamethylenesilane]tetrachloropaltinum(IV), CHEMBL2146204 | 505
